Results published in PMC9911399, “Two distinct binding modes provide the RNA-binding protein RbFox with extraordinary sequence specificity”.
Positions count from the first letter of the chain named. Over roughly 16,000 sequences, “ka relative to ugcaugu” has its median near 0.096; the highest 2% begin near 0.35. Only a selection was taken, and the highest values are over-represented in it overall.

T1: RBFOX1 RRM RbFoxmut (Fox-RRM*) (Homo sapiens, UniProt Q9NWB1 109-208, R118D;E147R;N151S;E152T)
T1 sequence: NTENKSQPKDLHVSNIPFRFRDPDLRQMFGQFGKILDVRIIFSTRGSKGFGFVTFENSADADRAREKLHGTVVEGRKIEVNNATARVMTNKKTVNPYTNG

B1: UAACUCA (DNA:RNA)
RNA: GGGAGACCGGAAUUCAGAUUGUCCUAACUCAUUAAAUCCCGUCGUAGCCACCA
DNA 1: CAATCTGAATTCCGGTCTCCC
DNA 2: TGGTGGCTACGACGGGATT
B2: CCUCUGC (DNA:RNA)
RNA: B1 RNA with U25C, A26C, A27U, C30G, A31C
DNA 1: CAATCTGAATTCCGGTCTCCC
DNA 2: TGGTGGCTACGACGGGATT
B3: GACAUAA (DNA:RNA)
RNA: B1 RNA with U25G, A27C, C28A, C30A
DNA 1: CAATCTGAATTCCGGTCTCCC
DNA 2: TGGTGGCTACGACGGGATT
B4: GCAUGAA (DNA:RNA)
RNA: B1 RNA with U25G, A26C, C28U, U29G, C30A
DNA 1: CAATCTGAATTCCGGTCTCCC
DNA 2: TGGTGGCTACGACGGGATT
B5: GCAUAAA (DNA:RNA)
RNA: B1 RNA with U25G, A26C, C28U, U29A, C30A
DNA 1: CAATCTGAATTCCGGTCTCCC
DNA 2: TGGTGGCTACGACGGGATT
B6: GCAUGAU (DNA:RNA)
RNA: B1 RNA with U25G, A26C, C28U, U29G, C30A, A31U
DNA 1: CAATCTGAATTCCGGTCTCCC
DNA 2: TGGTGGCTACGACGGGATT
B7: GCAUAAU (DNA:RNA)
RNA: B1 RNA with U25G, A26C, C28U, U29A, C30A, A31U
DNA 1: CAATCTGAATTCCGGTCTCCC
DNA 2: TGGTGGCTACGACGGGATT
B8: GCAUAGA (DNA:RNA)
RNA: B1 RNA with U25G, A26C, C28U, U29A, C30G
DNA 1: CAATCTGAATTCCGGTCTCCC
DNA 2: TGGTGGCTACGACGGGATT
B9: GCAUUUU (DNA:RNA)
RNA: B1 RNA with U25G, A26C, C28U, C30U, A31U
DNA 1: CAATCTGAATTCCGGTCTCCC
DNA 2: TGGTGGCTACGACGGGATT
B10: CGCCCUU (DNA:RNA)
RNA: B1 RNA with U25C, A26G, A27C, U29C, C30U, A31U
DNA 1: CAATCTGAATTCCGGTCTCCC
DNA 2: TGGTGGCTACGACGGGATT
B11: UCGUUAU (DNA:RNA)
RNA: B1 RNA with A26C, A27G, C28U, C30A, A31U
DNA 1: CAATCTGAATTCCGGTCTCCC
DNA 2: TGGTGGCTACGACGGGATT
B12: UGUAUUC (DNA:RNA)
RNA: B1 RNA with A26G, A27U, C28A, C30U, A31C
DNA 1: CAATCTGAATTCCGGTCTCCC
DNA 2: TGGTGGCTACGACGGGATT
B13: UGUGUGG (DNA:RNA)
RNA: B1 RNA with A26G, A27U, C28G, C30G, A31G
DNA 1: CAATCTGAATTCCGGTCTCCC
DNA 2: TGGTGGCTACGACGGGATT
B14: UGUAAUG (DNA:RNA)
RNA: B1 RNA with A26G, A27U, C28A, U29A, C30U, A31G
DNA 1: CAATCTGAATTCCGGTCTCCC
DNA 2: TGGTGGCTACGACGGGATT
B15: UGUAUGC (DNA:RNA)
RNA: B1 RNA with A26G, A27U, C28A, C30G, A31C
DNA 1: CAATCTGAATTCCGGTCTCCC
DNA 2: TGGTGGCTACGACGGGATT
B16: UGUUAAA (DNA:RNA)
RNA: B1 RNA with A26G, A27U, C28U, U29A, C30A
DNA 1: CAATCTGAATTCCGGTCTCCC
DNA 2: TGGTGGCTACGACGGGATT
B17: UGUAAUC (DNA:RNA)
RNA: B1 RNA with A26G, A27U, C28A, U29A, C30U, A31C
DNA 1: CAATCTGAATTCCGGTCTCCC
DNA 2: TGGTGGCTACGACGGGATT
B18: UGUCGUA (DNA:RNA)
RNA: B1 RNA with A26G, A27U, U29G, C30U
DNA 1: CAATCTGAATTCCGGTCTCCC
DNA 2: TGGTGGCTACGACGGGATT
B19: UGUAGGG (DNA:RNA)
RNA: B1 RNA with A26G, A27U, C28A, U29G, C30G, A31G
DNA 1: CAATCTGAATTCCGGTCTCCC
DNA 2: TGGTGGCTACGACGGGATT
B20: UGUAUGG (DNA:RNA)
RNA: B1 RNA with A26G, A27U, C28A, C30G, A31G
DNA 1: CAATCTGAATTCCGGTCTCCC
DNA 2: TGGTGGCTACGACGGGATT
B21: UGUAUGA (DNA:RNA)
RNA: B1 RNA with A26G, A27U, C28A, C30G
DNA 1: CAATCTGAATTCCGGTCTCCC
DNA 2: TGGTGGCTACGACGGGATT
B22: CGUAAUG (DNA:RNA)
RNA: GGGAGACCGGAAUUCAGAUUGUCCCGUAAUGUUAAAUCCCGUCGUAGCCACCA
DNA 1: CAATCTGAATTCCGGTCTCCC
DNA 2: TGGTGGCTACGACGGGATT
B23: UGUAGGC (DNA:RNA)
RNA: B22 RNA with C25U, A29G, U30G, G31C
DNA 1: CAATCTGAATTCCGGTCTCCC
DNA 2: TGGTGGCTACGACGGGATT
B24: UGCUAAU (DNA:RNA)
RNA: B22 RNA with C25U, U27C, A28U, U30A, G31U
DNA 1: CAATCTGAATTCCGGTCTCCC
DNA 2: TGGTGGCTACGACGGGATT
B25: AGCGUUA (DNA:RNA)
RNA: B22 RNA with C25A, U27C, A28G, A29U, G31A
DNA 1: CAATCTGAATTCCGGTCTCCC
DNA 2: TGGTGGCTACGACGGGATT
B26: GUGCUCG (DNA:RNA)
RNA: B1 RNA with U25G, A26U, A27G, A31G
DNA 1: CAATCTGAATTCCGGTCTCCC
DNA 2: TGGTGGCTACGACGGGATT
B27: CUUACCA (DNA:RNA)
RNA: B22 RNA with G26U, A29C, U30C, G31A
DNA 1: CAATCTGAATTCCGGTCTCCC
DNA 2: TGGTGGCTACGACGGGATT
B28: GAGUGUA (DNA:RNA)
RNA: B1 RNA with U25G, A27G, C28U, U29G, C30U
DNA 1: CAATCTGAATTCCGGTCTCCC
DNA 2: TGGTGGCTACGACGGGATT
B29: CAGCCAU (DNA:RNA)
RNA: B1 RNA with U25C, A27G, U29C, C30A, A31U
DNA 1: CAATCTGAATTCCGGTCTCCC
DNA 2: TGGTGGCTACGACGGGATT
B30: UGUAUCG (DNA:RNA)
RNA: B22 RNA with C25U, A29U, U30C
DNA 1: CAATCTGAATTCCGGTCTCCC
DNA 2: TGGTGGCTACGACGGGATT
B31: UGUAUUA (DNA:RNA)
RNA: B22 RNA with C25U, A29U, G31A
DNA 1: CAATCTGAATTCCGGTCTCCC
DNA 2: TGGTGGCTACGACGGGATT
B32: UGUAUUG (DNA:RNA)
RNA: B22 RNA with C25U, A29U
DNA 1: CAATCTGAATTCCGGTCTCCC
DNA 2: TGGTGGCTACGACGGGATT
B33: UGUUGUA (DNA:RNA)
RNA: B22 RNA with C25U, A28U, A29G, G31A
DNA 1: CAATCTGAATTCCGGTCTCCC
DNA 2: TGGTGGCTACGACGGGATT
B34: UGUAUCC (DNA:RNA)
RNA: B22 RNA with C25U, A29U, U30C, G31C
DNA 1: CAATCTGAATTCCGGTCTCCC
DNA 2: TGGTGGCTACGACGGGATT
B35: UGUCCCG (DNA:RNA)
RNA: B22 RNA with C25U, A28C, A29C, U30C
DNA 1: CAATCTGAATTCCGGTCTCCC
DNA 2: TGGTGGCTACGACGGGATT

biological target: T1, RBFOX1 RRM RbFoxmut (Fox-RRM*); experiment: EMSA; HiTS-Eq, 1 nM pool, 10 min; buffer printed only for the single-RNA assays: 10 mM Tris pH 7.5, 150 mM NaCl, 3.4 mM EDTA, 0.001% NP-40, 30 C; conditions: tags: His6 N-terminal (pET28a); label: 5' 32P
Outline: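 Purified wild-type or mutant RbFox RRM at increasing concentrations was equilibrated with 1 nM of 5′-radiolabelled RNA carrying 7 randomized nucleotides for 10 min in 50 µL. Unbound RNA was separated by 8% native PAGE and sequenced. Relative association constants came from read-count changes of each RNA species compared with the control reaction, normalised to the cognate motif.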

Row | Binder | binding signal
1 | B1 | 0.1 KA relative to UGCAUGU
2 | B2 | 0.0985 KA relative to UGCAUGU
3 | B3 | 0.115 KA relative to UGCAUGU
4 | B4 | 0.798 KA relative to UGCAUGU
5 | B5 | 0.144 KA relative to UGCAUGU
6 | B6 | 0.551 KA relative to UGCAUGU
7 | B7 | 0.115 KA relative to UGCAUGU
8 | B8 | 0.132 KA relative to UGCAUGU
9 | B9 | 0.113 KA relative to UGCAUGU
10 | B10 | 0.0724 KA relative to UGCAUGU
11 | B11 | 0.11 KA relative to UGCAUGU
12 | B12 | 0.207 KA relative to UGCAUGU
13 | B13 | 0.173 KA relative to UGCAUGU
14 | B14 | 0.381 KA relative to UGCAUGU
15 | B15 | 0.684 KA relative to UGCAUGU
16 | B16 | 0.11 KA relative to UGCAUGU
17 | B17 | 0.157 KA relative to UGCAUGU
18 | B18 | 0.13 KA relative to UGCAUGU

Row | Binder | binding signal
19 | B19 | 0.0751 KA relative to UGCAUGU
20 | B20 | 0.394 KA relative to UGCAUGU
21 | B21 | 0.44 KA relative to UGCAUGU
22 | B22 | 0.157 KA relative to UGCAUGU
23 | B23 | 0.115 KA relative to UGCAUGU
24 | B24 | 0.0977 KA relative to UGCAUGU
25 | B25 | 0.113 KA relative to UGCAUGU
26 | B26 | 0.226 KA relative to UGCAUGU
27 | B27 | 0.0834 KA relative to UGCAUGU
28 | B28 | 0.258 KA relative to UGCAUGU
29 | B29 | 0.0919 KA relative to UGCAUGU
30 | B30 | 0.648 KA relative to UGCAUGU
31 | B31 | 0.175 KA relative to UGCAUGU
32 | B32 | 0.691 KA relative to UGCAUGU
33 | B33 | 0.307 KA relative to UGCAUGU
34 | B34 | 0.15 KA relative to UGCAUGU
35 | B35 | 0.096 KA relative to UGCAUGU
